# In PubChem BioAssay AID504710 (Sanford-Burnham Center for Chemical Genomics, 2011):
# A number with no mark means an inactive call. Active and inactive are the calls of the source.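 Rule for the calls: active = inhibition reaching about 16% in any single replicate (limit read from the data); inactive = the rest.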
# Target: Hexokinase HKDC1 (Homo sapiens) (UniProt Q2TB90)
# Assay: compounds lowering human HKDC1 activity – biochemical, single concentration, confirmation (AID 504710)
# Details: recombinant HKDC1, G6PDH/diaphorase/resazurin fluorescence; at 20 µM; hits give high values
# Hexokinase HKDC1 (Homo sapiens), sequence (Q2TB90 whole entry, looked up): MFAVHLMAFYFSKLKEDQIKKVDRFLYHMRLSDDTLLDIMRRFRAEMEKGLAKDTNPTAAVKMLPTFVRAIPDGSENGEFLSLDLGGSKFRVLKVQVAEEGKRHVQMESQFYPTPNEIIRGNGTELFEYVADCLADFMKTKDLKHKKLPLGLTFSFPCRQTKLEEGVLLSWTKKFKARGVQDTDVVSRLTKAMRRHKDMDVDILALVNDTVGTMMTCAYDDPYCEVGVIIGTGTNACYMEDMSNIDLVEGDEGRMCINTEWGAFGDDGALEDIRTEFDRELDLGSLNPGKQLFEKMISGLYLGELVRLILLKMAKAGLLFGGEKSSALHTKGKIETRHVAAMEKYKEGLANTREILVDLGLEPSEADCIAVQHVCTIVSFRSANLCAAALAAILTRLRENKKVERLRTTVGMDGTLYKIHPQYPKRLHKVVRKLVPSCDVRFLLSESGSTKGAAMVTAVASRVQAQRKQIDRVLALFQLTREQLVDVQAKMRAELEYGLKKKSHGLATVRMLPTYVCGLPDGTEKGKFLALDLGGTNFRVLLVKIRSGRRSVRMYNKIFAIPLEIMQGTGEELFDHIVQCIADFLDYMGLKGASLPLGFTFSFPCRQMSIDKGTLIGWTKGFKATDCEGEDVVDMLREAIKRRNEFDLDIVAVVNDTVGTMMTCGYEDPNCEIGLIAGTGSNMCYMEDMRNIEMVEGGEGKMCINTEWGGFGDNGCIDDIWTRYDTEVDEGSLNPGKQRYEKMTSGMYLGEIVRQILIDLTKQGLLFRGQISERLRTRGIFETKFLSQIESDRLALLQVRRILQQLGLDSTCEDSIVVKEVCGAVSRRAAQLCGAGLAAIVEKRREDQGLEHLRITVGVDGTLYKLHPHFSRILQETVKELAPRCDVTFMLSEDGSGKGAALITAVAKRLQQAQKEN
row,SMILES,inhibition
1,CCOC(=O)c1c(-n2c(C)cc(C=C3C(=O)NC(=S)NC3=O)c2C)sc2c1CCCC2,61% (active)
2,COc1cc2c(cc1OC)-c1c(OC)c(OC)c(OC)c3ccnc(c13)C2=O,57.5% (active)
3,Cn1c(=O)c2c(nc(N/N=C/c3c(O)n(C4CCCCC4)c(=S)[nH]c3=O)n2C)n(C)c1=O,-49.5%
4,CC[C@H](C)/C=C(C)/C=C/C1=CC2=C(Cl)C(=O)[C@@](C)(OC(C)=O)C(=O)C2=CO1,45.8% (active)
5,Cc1cccc(N2C(=O)NC(=O)/C(=C\c3ccc4c(c3)CCCN4Cc3ccccc3)C2=O)c1,45.2% (active)
6,CC(=NNC(=S)N1CC2CCC(CC2)C1)c1nccs1,-42.1%
